# From the supplement of paper PMC6555819
# Tests used:
# Test in all cases: PBM binding z-score (relative to random genomic background probes); higher = stronger binding; sequences stand for … in GC…GCGATTGACAGCGTAGAATGAAGG
# [1] = test system: PPARg:RXRa DBDmut IVT, anti-RXR (DBD mutation: RXRa K156A/R161A, NR concentration 270 nM, RXRa partner concentration 90 nM)
# Method in brief: (§1)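 Binding z-scores take random background probes as their reference. They come from custom Agilent 4×180K protein-binding microarrays incubated 1 h with ligand-free nuclear receptor dimers, with antibodies against each partner (one per run) detecting binding. Scanned fluorescence was regression-normalized.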
# [2] = test system: PPARg:RXRa IVT, anti-PPARg (NR concentration 270 nM, RXRa partner concentration 90 nM)
# Method in brief: as §1
# [3] = test system: PPARg DBDmut:RXRa IVT, anti-PPARg (DBD mutation: PPARg1 K132A/R137A, NR concentration 270 nM, RXRa partner concentration 90 nM)
# Method in brief: as §1
# [4] = test system: PPARg DBDmut IVT, anti-PPARg (DBD mutation: PPARg1 K132A/R137A, NR concentration 270 nM)
# Method in brief: as §1
# [5] = test system: PPARg homodimer (NR concentration 180 nM)
# Method in brief: as §1
# [6] = test system: PXR:RXRa (NR concentration 270 nM, RXRa partner concentration 90 nM)
# Method in brief: as §1
# [7] = test system: PXR homodimer (NR concentration 270 nM)
# Method in brief: as §1
# [8] = test system: RARa:RXR (NR concentration 270 nM, RXRa partner concentration 90 nM)
# Method in brief: as §1
# [9] = test system: RARa homodimer (NR concentration 270 nM)
# Method in brief: as §1
# [10] = test system: RARb:RXRa (NR concentration 270 nM, RXRa partner concentration 90 nM)
# Method in brief: as §1
Sequence,PBM binding z-score [1],PBM binding z-score [2],PBM binding z-score [3],PBM binding z-score [4],PBM binding z-score [5],PBM binding z-score [6],PBM binding z-score [7],PBM binding z-score [8],PBM binding z-score [9],PBM binding z-score [10]
ATCTCTAGGTAATCAAGTTCAGTGAATGCCGAAC,2.71,2.29,0.964,0.455,0.892,1.95,2,0.799,0.778,1
ATCTCTAGGTAAGACTCAGTCCAGTGAAGAACGC,1.91,1.22,-0.449,2,0.717,-0.0905,0.481,-0.0301,0.973,0.0795
GGAACGAGGGCAATGTTGATAGCATCTGTCGACG,3.67,2.77,0.286,-0.167,0.467,0.63,0.108,0.572,-0.191,2.13
TATACAGGGACAAAGGCCAGAGTACGAATGTCGA,-0.141,1.3,0.681,0.636,0.776,0.0293,0.479,0.273,0.492,1.54
ATTTCTAGGTAAAAGTTCAGTGAATCCCGAGGAT,4.32,5.47,1.89,3.02,2.19,2.38,2.31,2.04,1.29,2.81
CGTCAAAGTTCAACTATGGTAACGTAAAGCACGC,0.569,1.9,1.06,1.31,3.74,4.94,4.27,4.14,2.09,5.33
TCGAGTAGGTTATGGGCATTCAGAATGGCGTCGA,1.95,1.36,-0.529,-0.999,0.0273,-0.316,-0.754,-0.148,-0.374,0.453
GATACAGGGTCAGCAAGAGGCCAGAGTATGGAAA,0.915,2.6,-0.173,-0.37,1.98,3.23,0.0143,4.07,0.301,4.18
TCATATAGGTAAACAGGTGAAACTCCGTAAGTTA,5.13,4.56,1.07,1.38,1.21,0.711,0.237,1.28,0.733,0.76
TCTCGGAGGACACGAAGGTCTGAGCTTTCCAGAG,1.12,-0.0413,-0.829,-1.69,-0.904,-0.33,-0.787,0.107,-1.21,1.46
TAGACTAGGTCAGATCGGGCCAGTATACGCTATA,4.39,5.26,1.46,0.155,0.192,0.932,-0.501,1.18,-0.174,2.99
TAGCCTAGGTCAGATCGGGCCAGTATCCGCTATA,0.546,1.41,-0.474,-1.24,0.0691,0.834,-0.885,1.1,-1.32,3.02
CCTATTAGTTGACCATAAGGGCAAACGAAGCTCG,0.266,0.555,0.151,0.588,1.58,0.75,0.863,1.02,1.31,1.52
TTACCAAGGTGAAAGTCGTTGATCCCTCTGTAGA,1.87,2.87,0.179,0.266,-0.0514,0.456,-0.651,1.1,-0.221,1.67
TCTTGTAGATCAGCAGGTTTAGAAAGCTGGCCAA,1.21,-0.135,-0.815,-0.0639,-0.866,-0.251,-0.893,-0.334,-0.74,-0.387
TCATATAGGTAGAGGTGAAAGTCGAACGATATGA,2.29,2.16,2,0.275,0.614,0.78,0.269,1.22,0.173,1.31
GGGACTGGGGCATCAGCAGGTTACCATAACTTAA,4.49,5.48,0.985,1.98,1.51,1.12,0.678,1.2,0.663,1.33
TCGCGTAGGTTAGTCGGGGCATTCAGCCAACATA,0.798,0.382,-0.631,-0.248,-0.58,0.226,-0.158,0.335,-0.333,0.559
ATATGTAGGTTAGCTGGGGTAATTCAGACTAGGC,6.75,6.17,1.99,1.76,0.916,1.12,0.0639,1.44,0.818,1.02
TCAGACAGGTGCAGGTAACTCAGGTACGCAGTCG,1.83,-0.017,-0.24,-0.576,-0.207,0.426,-0.203,0.659,-0.372,0.311
ATCTCTAGGTAACCAAGTTCATTGAATGCCGAAC,3.59,3.08,1.78,1.57,1.37,3.97,7.05,1.72,1.19,1.75
ATATGTCGGTTAGCTGGGGTCATTCAGACTAGGC,1.3,2.25,0.889,0.777,1.85,5.49,3.48,5.05,0.853,2.62
CGAACTAGATCAAGGACAGTGAATCTCCGCACGC,1.97,0.649,-0.11,-0.153,0.0368,-0.495,-0.0304,-0.24,0.262,0.0814
TAGCCTAGGTCAGATCGGGCCGGTATACGCTATA,0.592,1.34,-0.27,-0.214,0.114,0.345,-0.722,0.515,-0.746,2.98
